Results filed as inconclusive are left out. Calls of active or inactive are those of the source. Calls follow the shape of the dose curve; as a rule, active = well fitted activation curve with a large enough effect in the signal ratio, with a control signal flat (not every such curve was filed as active); inconclusive = small, poorly fitted or top-dose-only effect, or effect the other way, or a change in a side signal; inactive = flat fitted curve, though single readings scatter; the % refers to the signal ratio.
assay: qHTS Assay for Identification of Small Molecule Agonists for Hypoxia Response Element Signaling Pathway (AID 914); conditions: ME-180 (cervical carcinoma) HRE-bla reporter, beta-lactamase ratio, CoCl2, 17 h; activation: stronger effect = higher value; as to activation: % of control where 0% means no effect
Source text: NIH Molecular Libraries Screening Centers Network [MLSCN]
NIH Chemical Genomics Center [NCGC]
Hypoxia-inducible factor-1 (HIF-1) is the major hypoxia-regulated transcription factor that controls cellular responses to low oxygen concentration. HIF-1 is composed of two subunits: hypoxia responsive HIF-1 alpha and constitutively expressed HIF-1 beta, which is also known as aryl hydrocarbon receptor nuclear translocator. During hypoxic conditions, HIF-1 alpha heterodimerizes with HIF-1 beta and translocates into the nucleus where the HIF-1 complex binds to the hypoxia-response element (HRE) and activates expression of target genes such as VEGF (vascular endothelial growth factor). HIF-1 alpha protein levels are elevated in many solid tumors, including those of the cervix and brain. Within tumors, cells that are the greatest distance from blood vessels and therefore the most hypoxic express the highest levels of HIF-1 alpha. Therapeutic blockade of the HIF-1 signaling pathway in cancer cells therefore provides an attractive strategy for development of anticancer drugs.
Using a beta-lactamase reporter-gene under control of the hypoxia response element, a cell-based assay [CellSensor(TM) HRE-bla ME-180 developed by Invitrogen Corp.] was used to measure hypoxia-induced signaling. Library compounds were measured for their ability to positively modulate the action of EC50 CoCl2 on reporter gene activity. Compounds were screened in a titration series in 1536-well format. Positive modulators were identified based on the AC50 values derived from the screening data.
NCGC Assay Protocol Summary:
2500 cells/5uL in Opti-MEM medium containing 0.5% dialyzed FBS, 0.1 mM NEAA, 1 mM sodium pyruvate and 10 mM HEPES was dispensed into 1536-well plates and cells were cultured at 37 degrees Celsius overnight. Next day 23 nL of compounds or DMSO were delivered to each well using a pin tool, and 1uL of EC50 level of CoCl2, or EC100 level of CoCl2, or assay medium was added. And then the plates were incubated at 37 degrees Celsius for 17 hours. 1 uL of CCF4-dye mixture was added to each well. After incubated at room temperature for 2.5 hours the plates were measured on an EnVision plate reader at Excitation 405nm, Emission1=460nm and Emission 2=530nm. The %Activity was determined from the ratio of 460nm/530nm.
Potency is read from the fitted curve at half-maximal effect.

SMILES | activation | Potency
COc1ccccc1-c1ccc2ncnc(NC3CC3)c2c1 | 27.8% (inactive) | 
COc1ccc(Oc2ncc3nc(-c4cn(C)c5ccccc45)c(=O)n(CCC#N)c3n2)cc1 |  | 3.16 µM (active)
CN(C)c1ncc2nc(-c3ccc(Cl)cc3)c(=O)n(C3CC3)c2n1 |  | 2.51 µM (active)
COc1ccc2[nH]cc(CCNc3cc(-c4ccccc4C)ncn3)c2c1 | -7.71% (inactive) | 
CN(C)Cc1ccccc1-c1cc(N(C)C)ncn1 | 5.79% (inactive) | 
COc1ccc(CNc2ccnc(-c3cccc(C#N)c3)n2)c(OC)c1 | -5.53% (inactive) | 
CC(C)CN1CCCC2(CCN(C(=O)c3cc(C(F)(F)F)cc(C(F)(F)F)c3)CC2)C1 | -20.4% (inactive) | 
CC(=O)NCCNc1nc(-c2ccccc2C)nc2ccccc12 | -1% (inactive) | 
COc1ccccc1-c1nc(NCCNC(C)=O)c2ccccc2n1 | -0.258% (inactive) | 
CCNc1ncc2nc(-c3ccc(OC)cc3)c(=O)n(CCc3ccccc3)c2n1 |  | 0.501 µM (active)
Cn1cccc1C(=O)N1CCC2(CCN(Cc3ccncc3)CC2)CC1 | -5.1% (inactive) | 
COCC(=O)N1CCC2(CCN(Cc3ccc(C#N)cc3)CC2)CC1 | 4.64% (inactive) | 
CCNc1ncc2nc(-c3ccc(Cl)cc3)c(=O)n(Cc3cccs3)c2n1 |  | 0.126 µM (active)
COc1ccccc1CNc1ncnc2ccc(-c3c(C)noc3C)cc12 |  | 1.26 µM (active)
COc1ccc(NC(=O)N2CCCC3(CCN(C(C)=O)CC3)C2)cc1 | -9.1% (inactive) | 
COc1ccc(Oc2ncc3ncc(=O)n(C4CC4)c3n2)cc1 | -9.06% (inactive) | 
COc1ncc2nc(-c3cccs3)c(=O)n(C)c2n1 |  | 2.51 µM (active)
COc1ccc(-c2nc3cnc(N4CCNCC4)nc3n(CCC#N)c2=O)cc1 |  | 3.16 µM (active)
Cc1noc(C)c1-c1ccc2ncnc(NCc3ccccc3)c2c1 |  | 3.16 µM (active)
O=c1c(-c2ccc(F)cc2)nc2cnc(N3CCOCC3)nc2n1CCc1ccccc1 |  | 0.501 µM (active)

SMILES | activation | Potency
Cc1cccc(CNc2ncncc2-c2cccc(NS(C)(=O)=O)c2)c1 | 3.55% (inactive) | 
CN(C)c1ccc(-c2ccc3ncnc(N(C)Cc4ccco4)c3c2)cc1 | -3.37% (inactive) | 
O=S(=O)(c1ccccc1)N1CCC2(CC1)CN(Cc1ccccc1)C2 | 8.23% (inactive) | 
COc1ccc(-n2c(=O)c(-c3ccc(Cl)cc3)nc3cnc(N(C)C)nc32)cc1 |  | 3.16 µM (active)
O=C(c1cccc(F)c1)N1CCC2(CCCN(c3ccccn3)C2)CC1 | -10.7% (inactive) | 
CN(C)C(=O)c1ccc(-c2nc(NCc3cccnc3)c3ccccc3n2)cc1 |  | 3.16 µM (active)
N#Cc1ccc(CN2CCCC3(CCN(C(=O)c4cnccn4)CC3)C2)cc1 | -10.7% (inactive) | 
COCCn1c(=O)c(-c2ccc(OC)cc2)nc2cnc(N3CCN(C)CC3)nc21 |  | 3.16 µM (active)
Cn1c(=O)c(-c2cccs2)nc2cnc(Oc3ccccc3)nc21 |  | 3.16 µM (active)
COC(=O)N1CCC[C@@]2(CCN(c3ncccn3)C2)C1 | 23.3% (inactive) | 
COc1ccccc1CN1CCC2(CC1)CCN(C(=O)c1cccc(F)c1)CC2 | 21.3% (inactive) | 
Cn1c(=O)c(-c2ccccc2)nc2cnc(N3CCNCC3)nc21 |  | 3.16 µM (active)
CCNc1ncc2nc(-c3ccc(F)cc3)c(=O)n(-c3ccccc3)c2n1 |  | 3.16 µM (active)
CN1CCN(c2ccnc(-c3ccc(N(C)C)cc3)n2)CC1 | 1.71% (inactive) | 
CCNc1ncc2nc(-c3cc(F)cc(F)c3)c(=O)n(CCc3ccccc3)c2n1 |  | 1 µM (active)
O=c1c(CCc2ccccc2)nc2cnc(N3CCOCC3)nc2n1CCc1ccccc1 | -4.33% (inactive) | 
Cn1cc(-c2nc3cncnc3n(Cc3ccccc3Cl)c2=O)c2ccccc21 | 15.7% (inactive) | 
N#Cc1ccc(CN2CC[C@@]3(CCCN(C(=O)c4cc(C(F)(F)F)cc(C(F)(F)F)c4)C3)C2)cc1 | 13.6% (inactive) | 
O=c1c(CCc2ccccc2)nc2cncnc2n1C1CC1 | 6.89% (inactive) | 
CN(Cc1ccco1)c1ncncc1-c1ccc2c(c1)OCO2 | 4.7% (inactive) | 
